From PubChem BioAssay AID1508647 (National Center for Advancing Translational Sciences (NCATS), 2021) come the findings set out here.

This is one part of the list. Records with an inconclusive call do not appear. Activity calls are given as the source filed them. Calls follow the shape of the dose curve; as a rule, active = well fitted inhibition curve with a large enough effect; inconclusive = small, poorly fitted or top-dose-only effect, or another doubt; inactive = no such curve, though single readings can be large or run the other way.

This assay deals with Peripheral myelin protein 22 (Rattus norvegicus) (UniProt P25094). The assay is described as follows: Cell-based HiBiT reporter assay to measure PMP22 protein expression in S16 Pmp22-HiBiT cells - Confirmatory screen. The conditions noted are these: S16 Schwann cells Pmp22-HiBiT, luminescence, 48 h; series mostly up to 27.9 µM. An excerpt: Assay Provider: Jim Inglese Ph.D. National Center for Advancing Translational Science, National Institutes of Health, Rockville, MD CMT is a heterogeneous group of neurological disorders that affect approximately 1 in 2,500 people. In particular, the most common form of CMT, CMT1A is genetically linked to the duplication of the PMP22 gene which leads to Schwann cell overexpression, thus manifesting itself as a typical case of dose-sensitive diseases. […] We can further discriminate the effect of all transcriptionally active molecules on PMP22 translation or stability with an assay that incorporates a short NLuc peptide (HiBiT) at the C-terminus of expressed PMP22 (S16(f8) PMP22-HiBiT) allowing alpha complementation and luminescence detection of membrane-associated PMP22 protein. […] Miniaturization of these assays to 1536-well plate format for quantitative high throughput screening (qHTS) yielded rich data sets immediately from the qHTS assay (S16(c9) Pmp22-F2sN), when compared with data from a cell viability assay (Cell TiterGlo) to identify compounds that decreased the output signals through cellular toxicity to streamline the selection process of actives for subsequent characterization using the HiBiT assay (S16(f8) PMP22-HiBiT). […]
Sequence of Peripheral myelin protein 22 (Rattus norvegicus) (P25094 whole entry, looked up): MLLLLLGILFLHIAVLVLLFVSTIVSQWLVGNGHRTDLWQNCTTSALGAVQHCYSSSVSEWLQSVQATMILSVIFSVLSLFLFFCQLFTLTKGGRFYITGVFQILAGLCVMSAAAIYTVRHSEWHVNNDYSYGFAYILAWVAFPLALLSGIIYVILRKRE
(In general: With HiBiT, luminescence reflects the tagged protein that the partner subunit can reach.)
As to `Cc1ccc(NC(=O)c2nc(S(=O)(=O)Cc3cccc(C)c3)ncc2Cl)cc1`, the result was inactive.
